Compounds with a hit are over-represented: about 2.1% of the library has one in this group of screens.
ARNT-TACC3 inh = disruptors of ARNT/TACC3 protein interaction, primary screen, biochemical, AlphaScreen, single concentration. Transforming acidic coiled-coil-containing protein 3 (Homo sapiens), Q9Y6A5. AlphaScreen His-ARNT PAS-B/GST-TACC3 binding, luminescence; TACC3 fragment carries E629A point mutation. inhibition, % at 9.99 µM. 390,000 compounds, 0.66% hits;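 active = mean inhibition of replicates at least 50% and at least half of replicates each reaching 50%; inconclusive = half or more replicates reach 50% but mean below 50%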
PvdQ acylase = P. aeruginosa PvdQ acylase inhibitors, primary screen, biochemical, fluorescence, plate reader and imaging, single point; PvdQ acylase [Pseudomonas aeruginosa LESB58]; purified PvdQ acylase; inhibition, % at 10 µM; 340,000 compounds, 0.063% hits; AID 488965, 2010; in the data active = inhibition above about 30%, passing the limit was not always enough; inconclusive = no clear call, values can overlap the other calls
ERAP1 inh = human ERAP1 aminopeptidase inhibitors, primary screen, biochemical, single point, plate reader | Endoplasmic reticulum aminopeptidase 1 (Homo sapiens), Q9NZ08 | recombinant ERAP1, Leu-AMC fluorescence, 60 min | inhibition, % at 10.7 µM | 340,000 compounds, 0.15% hits;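 active = mean replicate inhibition of at least 30%, or all replicates individually reaching that 30% level; inactive = mean below 30% and not every replicate reaching it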
Target sequence (Q9NZ08 whole entry, looked up): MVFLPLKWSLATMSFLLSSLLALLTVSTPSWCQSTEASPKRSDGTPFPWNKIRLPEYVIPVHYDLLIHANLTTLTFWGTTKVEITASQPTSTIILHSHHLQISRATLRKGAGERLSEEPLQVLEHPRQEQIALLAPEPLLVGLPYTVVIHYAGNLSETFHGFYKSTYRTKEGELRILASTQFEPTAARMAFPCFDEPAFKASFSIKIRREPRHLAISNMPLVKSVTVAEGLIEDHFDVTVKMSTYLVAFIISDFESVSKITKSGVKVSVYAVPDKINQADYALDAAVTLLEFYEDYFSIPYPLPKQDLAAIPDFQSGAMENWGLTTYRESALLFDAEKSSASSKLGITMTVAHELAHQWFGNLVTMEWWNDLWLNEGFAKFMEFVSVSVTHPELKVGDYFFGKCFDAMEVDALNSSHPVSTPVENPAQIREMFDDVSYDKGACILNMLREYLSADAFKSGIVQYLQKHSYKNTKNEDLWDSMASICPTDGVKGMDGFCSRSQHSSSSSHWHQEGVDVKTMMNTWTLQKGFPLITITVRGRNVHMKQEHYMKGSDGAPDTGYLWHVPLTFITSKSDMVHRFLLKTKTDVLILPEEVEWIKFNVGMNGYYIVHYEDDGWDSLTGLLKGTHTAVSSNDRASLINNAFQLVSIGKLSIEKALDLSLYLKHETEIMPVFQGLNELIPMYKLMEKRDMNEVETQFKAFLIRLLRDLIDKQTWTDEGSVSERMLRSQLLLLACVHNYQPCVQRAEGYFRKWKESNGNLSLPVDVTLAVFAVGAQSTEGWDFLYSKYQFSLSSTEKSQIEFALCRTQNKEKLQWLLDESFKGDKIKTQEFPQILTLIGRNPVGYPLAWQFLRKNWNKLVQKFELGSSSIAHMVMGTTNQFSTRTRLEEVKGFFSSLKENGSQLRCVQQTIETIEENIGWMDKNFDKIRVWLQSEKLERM
CFTR F508del cor = F508del CFTR correction, initial screen, CFBE line, single point; CFBE cells, YFP halide quenching; stimulated with forskolin plus potentiator P3; % fluorescence drop versus neutral controls; activity (quench increase), % at 7.58 µM; 350,000 compounds, 0.36% hits; AID 720511, 2013;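 active = mean added fluorescence quench of at least 8% versus neutral control, with both replicates also reaching 8%; inconclusive = only one of the mean or replicate conditions met; inactive = mean below 8% and not both replicates reaching 8%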;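 also: cells transiently co-express mutant CFTR-F508del with the halide-sensitive YFP; corrector assay measuring rescue of mutant channel to the surface after 24 h compound exposure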
Ecoli rRNA inh = reduced GFP signal of wild-type E. coli, primary screen, bacterial rRNA inhibitor project, GFP/RFP fluorescence, OD600, single point; E. coli WT GFP vs humanized-ribosome RFP mutants, 24 h; stronger effect = lower value; DMSO median 0, no signal -100; GFP signal change (wild-type ribosome), % (test concentration not listed); 350,000 compounds, 1.6% hits; AID 720706, 2013;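 active = significant combined selectivity score with lowered wild-type GFP, culture density cut under 30%, mutant RFP and density less affected; inactive = any of these conditions unmet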
AID977621 = growth inhibition of wild-type GFP E. coli, dose response, H69 mutant RFP, cherry-pick | shares compounds with Ecoli rRNA inh | E. coli wild-type GFP strain growth, fluorescence, 24 h | activity change, negative = inhibition at 50 µM | 1,900 tested, under 10 active | AID 977621, 2014;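 active = Wild-type ribosome reporter drop at least double the humanized mutant ribosome reporter drop, growth loss under a set limit; inconclusive = no clear call, values can overlap the other calls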;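 also: wild-type GFP and H69 mutant RFP strains grown together 50/50 in each well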
AID977628 = E. coli growth inhibition, wild-type GFP versus h24 humanized RFP strain, dose response, h24 mutant RFP vs wild-type GFP, cherry-pick. shares compounds with Ecoli rRNA inh. E. coli WT GFP strain growth, fluorescence, 24 h. activity change, negative = inhibition at 50 µM. 1,900 tested, under 10 active;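 active = compound lowering the normal-ribosome reporter at least twice as much as the humanized-ribosome reporter, growth loss under a set limit; inconclusive = no clear call, values can overlap the other calls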;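 also: wild-type GFP and h24 humanized RFP strains co-cultured 1 to 1 per well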
Of the large screens only hits and unclear results are named; the others gave an inactive call (follow-up assays come after a bar, where shown).

Cc1ccc(S(=O)(=O)N[C@H]2CC[C@@H](CCNC(=O)c3ccc4c(c3)OCO4)O[C@@H]2CO)cc1	none (no result: PvdQ acylase)
C=C1c2cc3c(cc2NC(=S)N1Cc1ccccc1)OCO3	Ecoli rRNA inh -27 (no result: ARNT-TACC3 inh, PvdQ acylase) | AID977621 inactive | AID977628 inactive
Cc1cc(NC(=O)c2sc(Nc3ccc(F)c(Cl)c3)nc2N)no1	Ecoli rRNA inh -22.1 | AID977621 inactive | AID977628 inactive
Cc1ccc(-n2nc(C)c3c(C)c(CCC(=O)O)c(C)nc32)cc1C	Ecoli rRNA inh -26 | AID977621 inactive
C[C@H](CO)N1C[C@H](C)[C@H](CN(C)C(=O)Nc2cccc3ccccc23)Oc2c(NC(=O)Nc3ccc(F)cc3)cccc2C1=O	none (no result: PvdQ acylase)
COc1ccc(OC)c(NC(=O)COC(=O)CCNc2ccccc2OC)c1	Ecoli rRNA inh -20.5 | AID977621 inactive | AID977628 inactive
COc1ccc(S(=O)(=O)Nc2ccc3c(c2)C(=O)N([C@@H](C)CO)C[C@@H](C)[C@H](CN(C)C)O3)cc1	none (no result: PvdQ acylase)
C(=N\n1cnnc1)/c1ccc(N2CCOCC2)cc1	none (no result: ERAP1 inh, CFTR F508del cor, Ecoli rRNA inh)
O=C(Nc1ccc(C(=O)c2ccccc2)cc1)c1ccccc1	Ecoli rRNA inh -22 | AID977621 inactive
O=C1CCCCC1Nc1ccc(Cl)cc1 (stereo not given)	none
Cc1onc(-c2ccccc2Cl)c1C(=O)Nc1ccc(Cl)cn1	Ecoli rRNA inh -22 | AID977621 inactive | AID977628 inactive
Cn1c(CC2C(=O)Nc3ccc(Br)cc32)nc2ccccc2c1=O (stereo not given)	Ecoli rRNA inh -29 | AID977621 inactive | AID977628 inactive
Cc1cc(C(=O)N/N=C/c2ccccc2)c(C)o1	none
CCCc1nc2cc(C)c(Br)c(C)n2c1CC1CCCCC1	Ecoli rRNA inh -20.1 (no result: ARNT-TACC3 inh, PvdQ acylase, ERAP1 inh) | AID977628 inactive
O=C(CN1C(=O)NC2(CCc3ccccc32)C1=O)c1ccc(F)c(F)c1 (stereo not given)	none
Cc1ccc(NC(=O)CN(C)S(=O)(=O)c2cccc3cccnc23)cc1F	Ecoli rRNA inh -27.7 | AID977621 inactive
CC(C)CN1C(=O)c2ccc(C(=O)Nc3ccncc3)cc2C1=O	Ecoli rRNA inh -25 | AID977628 inactive
COc1cccc(CN(C)Cc2nc(Cc3ccccc3Cl)no2)c1	Ecoli rRNA inh -26 | AID977621 inactive | AID977628 inconclusive
O=C(C[C@H]1CC[C@H](NS(=O)(=O)c2ccccc2F)[C@H](CO)O1)NCCCN1CCOCC1	none (no result: PvdQ acylase)
O=C(c1cccs1)c1c[nH]cc1-c1ccccc1	Ecoli rRNA inh -30.3 (no result: ARNT-TACC3 inh, PvdQ acylase) | AID977621 inactive | AID977628 inactive
Cc1ccc(NCc2nnc(SCC(N)=O)o2)c(C)c1	none
Cc1ccc(NC(=O)c2ccc3ncsc3c2)cc1S(=O)(=O)N(C)C	Ecoli rRNA inh -23.3 (no result: ARNT-TACC3 inh, PvdQ acylase) | AID977621 inactive
O=c1[nH]c(Nc2ccccc2)cc2ccccc12	none (no result: ERAP1 inh, CFTR F508del cor, Ecoli rRNA inh)
CC(=O)c1ccc(-c2cccc([C@H]3[C@@H]4C=CC[C@@H](C)[C@@H]4C(=O)N3Cc3ccccc3)c2)cc1	Ecoli rRNA inh -19 (no result: ERAP1 inh) | AID977621 inactive | AID977628 inactive
COc1ccc(C(=O)Nc2ccc(N3CCOCC3)cc2)cc1S(=O)(=O)N1CCCC1	none

Screening results (PubChem)
